CHX counter: Cycloheximide Counterscreen for Small Molecule Inhibitors of Shiga Toxin; cell reporter, cycloheximide protein synthesis inhibition counterscreen; max response, %; actives 12% (n = 300,000); AID 2314, 2010; in the data active = max response mostly above about 13%, no sharp cut-off; inactive = mostly below about 14%; also: read at 38.3 µM for the half of the compounds with a filed dose
Shiga toxin inh: A qHTS for Small Molecule Inhibitors of Shiga Toxin; Vero cells, Shiga toxin protein synthesis inhibition reporter; inhibition, % at 38.7 µM; actives 9.2% (n = 290,000); in the data active = inhibition mostly above about 28%, no sharp cut-off; inactive = mostly below about 43%
Marburg entry inh: qHTS for inhibitors of binding or entry into cells for Marburg Virus. Marburg virus pseudotyped entry inhibition, cell reporter. Potency, µM (doses to about 37.8 µM), most hits filed as inhibitors. actives 1.8% (n = 300,000); calls by dose curve; tested in HEK293 cells
FMDV antiviral: High Throughput Screening for Foot and Mouth Disease Virus Antivirals | actives 1.2% (n = 410,000) | Potency, µM (titrated, usually from 57.9 µM), hits mostly inhibitors | AID 1159524, 2015 | FMDV antiviral cell-based qHTS; calls by dose curve; tested in HEK293T cells; also: read-out not given here; nearly all actives have a fitted effect of over 45% in size
HCV inh: qHTS Assay for Inhibitors of Hepatitis C Virus (HCV); Huh7.5.1 HCVcc-Cre infection, luciferase reporter, 44 h; Potency, µM (top dose mostly 41.8 µM), actives largely listed as inhibitors; actives 3.4% (n = 340,000); AID 651820, 2012; active = well fitted inhibition curve with a large enough effect; inconclusive = small, poorly fitted or top-dose-only effect, or another doubt; inactive = no such curve, though single readings can be large or run the other way
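HCVcc-Cre virus at an moi near 0.5 was added right after compound to cells cultured 4 h from seeding (1,000 cells/well). Luciferase activity was determined 44 h later, 15 min after substrate addition at RT.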
LASV entry inh: qHTS for Inhibitors of binding or entry into cells for Lassa Virus; Lassa virus pseudotype entry inhibition, cell reporter; Potency, µM (highest dose often 37.9 µM), hits mostly inhibitors; actives 1.2% (n = 300,000); calls by dose curve; tested in HEK293 cells; also: nearly all actives have a fitted effect of over 50% in size
Of the large screens only hits and unclear results are named; the others gave an inactive call. A selection: hits, their analogues and other compounds. The true share with any hit is near 13%.

CCc1cc2ccccc2nc1Cl	none
OC(COc1ccccc1)CN1CCC(Cc2ccccc2)CC1 (stereo not given)	Marburg entry inh inconclusive, LASV entry inh inconclusive
N#Cc1nc(COc2ccc(Cl)cc2)oc1NCc1ccc2c(c1)OCO2	HCV inh 10µM
Cc1cccc(N/N=C2/COC(C)(C)CC2=O)c1	CHX counter 77.6, Shiga toxin inh 132.8
Cc1cc(-c2ccccc2)nc(N/N=C/c2ccc(O)cc2)n1	Marburg entry inh inconclusive, HCV inh 11µM, LASV entry inh 8.9µM (no result: CHX counter, Shiga toxin inh)
COc1cccc(C2C=C(c3ccc(C)c(C)c3)Nc3nnnn32)c1OC (stereo not given)	LASV entry inh inconclusive (no result: CHX counter, Shiga toxin inh, Marburg entry inh, HCV inh)
O=c1[nH]c(=S)[nH]c(O)c1N=Nc1ccc(S(=O)(=O)N2CCc3ccccc32)cc1	HCV inh inconclusive
Cc1cccc(C)c1NC(=O)c1csc([C@@H]2O[C@H](CO)[C@H](O)[C@H](O)[C@H]2O)n1	none (no result: CHX counter, Shiga toxin inh, Marburg entry inh, HCV inh, LASV entry inh)
COCCNC(=S)NNc1cccc(C(=O)O)c1	Shiga toxin inh 66, LASV entry inh inconclusive
Cc1ccc(S(=O)(=O)N2CCCOC2CNC(=O)C(=O)NCCC2=CCCCC2)cc1 (stereo not given)	Marburg entry inh inconclusive, FMDV antiviral inconclusive, HCV inh inconclusive
CCOC(=O)c1c(NC(=O)COc2ccccc2)sc(C(C)=O)c1C	none (no result: CHX counter, Shiga toxin inh, Marburg entry inh, HCV inh)
CC1=NN(C(=O)c2csc(C)c2C)C(O)(C(F)(F)F)C1 (stereo not given)	CHX counter 37.3, Shiga toxin inh 47.2, Marburg entry inh inconclusive
COc1cc(C(=O)Nc2cccc(C)n2)ccc1OCC(=O)N1CCOCC1	none (no result: CHX counter, Shiga toxin inh, Marburg entry inh, LASV entry inh)
CCCCOc1ccc(N(CC(=O)NCC2CCCO2)C(=O)CCC(=O)Nc2nccs2)cc1 (stereo not given)	none
COc1ccc(OC)c(NC(=O)COC(=O)c2c(C)noc2C)c1	none (no result: CHX counter, Shiga toxin inh, Marburg entry inh, LASV entry inh)
O=C(/C=C/c1c[nH]c2ccccc12)c1ccccc1	CHX counter 69, Shiga toxin inh 115, Marburg entry inh inconclusive, HCV inh inconclusive
CC(=O)c1ccc(NC(=O)COC(=O)c2c3c(nc4ccccc24)/C(=C\c2cccs2)CCC3)cc1	CHX counter 14.7, Marburg entry inh 8.91µM, FMDV antiviral inconclusive, HCV inh inconclusive, LASV entry inh inconclusive
Cc1ccc([N+](=O)[O-])cc1S(=O)(=O)N(C)C	Marburg entry inh inconclusive (no result: FMDV antiviral, HCV inh)
COc1ccccc1CNC(=O)CSC1=NCCS1	CHX counter 19.0
CC(=C/C(=O)O)/C=C/c1ccc(Cl)o1	CHX counter 50, Shiga toxin inh 78
COc1cccc(-c2ccc(NC(=O)C3CCCN(Cc4cnn(C(C)C)c4)C3)cc2)c1 (stereo not given)	Marburg entry inh inconclusive, FMDV antiviral inconclusive, HCV inh 11.2µM, LASV entry inh inconclusive
Cc1ccccc1N(C)C(=O)c1coc(=O)c2ccccc12	none
Fc1ccccc1N1CCN(C2CCCN(Cc3ccccc3C(F)(F)F)C2)CC1 (stereo not given)	none (no result: Marburg entry inh, LASV entry inh)
CC(=NCCc1c[nH]c2ccccc12)c1c(O)n(Cc2ccccc2)c(=O)[nH]c1=O	Marburg entry inh inconclusive, FMDV antiviral inconclusive, HCV inh inconclusive, LASV entry inh 11µM
CC(C)(Oc1ccc(Cl)cc1)C(=O)NNC(=O)c1ccc(Br)o1	CHX counter 15
Cc1cccc(NC(=O)CCc2c(C)nn(-c3ccc(N4CCOCC4)nn3)c2C)c1	CHX counter 23.0, Shiga toxin inh 40.5, LASV entry inh inconclusive
O=C(COc1ccc(Cl)cc1)Nc1nc(-c2ccc(S(=O)(=O)N3CCOCC3)cc2)cs1	Marburg entry inh inconclusive, FMDV antiviral inconclusive, HCV inh 11µM, LASV entry inh inconclusive
Cc1cnc(C(=O)OCC(=O)c2csc(N3CCCCC3)n2)cn1	CHX counter 51
CCOc1ccc(NC(=O)c2ccc(CSc3nnc(C)s3)cc2)cc1	HCV inh inconclusive
CCNC(=O)C(=O)NCC1OCCCN1S(=O)(=O)c1cccs1 (stereo not given)	none
FC(F)(F)c1ccccc1-c1ccc2ncnc(NCc3cccnc3)c2c1	none (no result: CHX counter, Shiga toxin inh, Marburg entry inh, HCV inh, LASV entry inh)
CCOC(=O)Cc1csc(NC(=O)/C=C/c2cccc(Br)c2)n1	Marburg entry inh inconclusive, FMDV antiviral inconclusive, HCV inh 11.2µM, LASV entry inh inconclusive
CCOc1ccc(-n2c(SCC(N)=O)nc3c([nH]c4ccccc43)c2=O)cc1	FMDV antiviral inconclusive (no result: Marburg entry inh, LASV entry inh)
CCOC(=O)CCCCCC(=O)Nc1ccc2c(c1)CC(=O)N([C@H](C)CO)C[C@H](C)[C@H](CN(C)S(=O)(=O)c1ccc(OC)cc1)O2	none (no result: CHX counter, Shiga toxin inh, Marburg entry inh, LASV entry inh)
O=C(Nc1cccc([N+](=O)[O-])c1)c1ccc2nsnc2c1	HCV inh inconclusive
COc1ccc(OCc2cc(C(=O)N(C)Cc3nccn3C)no2)c2ccccc12	none
O=C(Nc1nc(-c2cc(F)ccc2F)cs1)C1=COCCO1	Marburg entry inh inconclusive, HCV inh inconclusive (no result: CHX counter, Shiga toxin inh)
CC(=O)OCCNc1cc(Sc2nc3ccccc3[nH]2)c2nonc2c1[N+](=O)[O-]	FMDV antiviral 35µM, HCV inh inconclusive
COc1ccc(Cn2c(-c3ccc(OC)c(O)c3)nc3ccccc32)cc1O	CHX counter 27, Shiga toxin inh 75, Marburg entry inh inconclusive, LASV entry inh inconclusive
Cc1ccc(C2=NNC(=Nc3ccc(F)cc3)SC2)cc1	CHX counter 25.8, Shiga toxin inh 84.1, Marburg entry inh inconclusive, HCV inh inconclusive, LASV entry inh inconclusive
CC(C)(C)c1ccc(Cn2c(=N)n(CC(O)c3ccco3)c3ccccc32)cc1 (stereo not given)	Marburg entry inh 11.2µM, FMDV antiviral 20µM, HCV inh 10µM
CCc1cc(C(=O)Nc2cc(Cl)ccc2N2CCN(C)CC2)sc1C	HCV inh inconclusive (no result: CHX counter, Shiga toxin inh)
Cc1cc(Cl)cc(C)c1OCCCCCn1ccnc1	FMDV antiviral inconclusive, HCV inh inconclusive (no result: Marburg entry inh, LASV entry inh)
C/C(=C\C(=O)c1ccc(C)o1)Nc1ccc2c(c1)OCO2	CHX counter 23, Shiga toxin inh 49
C/C(=N\NC(=O)OC(C)(C)C)c1ccccc1Br	CHX counter 59.2, Shiga toxin inh 62.8
CC1CCN(C(=O)Cn2nnc(-c3cccs3)n2)CC1	CHX counter 39, Shiga toxin inh 68 (no result: Marburg entry inh, LASV entry inh)
CCOc1cc(/C=N/NC(=O)c2cc(C3CC3)[nH]n2)ccc1O	none
C[C@]12CCC(=O)C[C@@H]1CC[C@@H]1[C@@H]2CC[C@@]2(C)[C@H]1CC[C@]2(C)O	none (no result: Marburg entry inh, FMDV antiviral, HCV inh, LASV entry inh)
Cc1cccc2sc(NC(=O)[C@@H]3CCCN3C(=O)c3cccs3)nc12	Marburg entry inh inconclusive
O=C(N/N=C/c1ccccc1F)NC1CCCCC1	CHX counter 18.2, Shiga toxin inh 33.1
Cc1cccc(-n2cc(CN3CCCN(C=O)CC3)c(-c3cccc(F)c3)n2)c1	CHX counter 24, Shiga toxin inh 52, Marburg entry inh inconclusive
COc1ccc2c(c1)OC/C(=C/c1cccs1)C2=O	CHX counter 44.5, Shiga toxin inh 73.4
COc1ccccc1NC(=O)Cn1c(=O)n(C)c(=O)c2sc3c(c21)COC(C)(C)C3	none (no result: Marburg entry inh, LASV entry inh)
COc1cc(C(=O)NCc2nnnn2-c2ccc(C)c(C)c2)cc(OC)c1OC	none (no result: CHX counter, Shiga toxin inh, Marburg entry inh, HCV inh)
Cc1ccc(NC(=O)Nc2cccc3ccccc23)cc1	none (no result: Marburg entry inh, LASV entry inh)
CCCc1cc2c(=O)c(-c3nc4ccccc4s3)c(COCC(=O)O)oc2cc1O	CHX counter 43, Shiga toxin inh 95
Cc1ccc(C2Nc3ccc4ccccc4c3C3=C2C(=O)CC(C)(C)C3)o1 (stereo not given)	CHX counter 13, Marburg entry inh inconclusive, HCV inh inconclusive, LASV entry inh inconclusive
